Source: PubChem BioAssay (National Center for Advancing Translational Sciences (NCATS))
A selection: hits, their analogues and other compounds. The true share with any hit is near 21%.
Cycloheximide cs: Cycloheximide Counterscreen for Small Molecule Inhibitors of Shiga Toxin; AID 2314, 2010; cell reporter, cycloheximide protein synthesis inhibition counterscreen; 300,000 compounds, 12% hits; max response, %; in the data active = max response mostly above about 13%, no sharp cut-off; inactive = mostly below about 14%; also: read at 38.3 µM for the half of the compounds with a filed dose; 0% is about no effect
SARS PLpro yeast: qHTS of Yeast-based Assay for SARS-CoV PLP; S. cerevisiae expressing SARS-CoV PLpro, growth rescue; 330,000 compounds, 0.19% hits; AID 485353, 2010; Potency, µM (highest dose often 32.9 µM), for inactives: at the top dose activity, positive = growth rescue, usual class: activators; calls by dose curve; also: potency is read from the fitted curve at half-maximal effect; 0% is about no effect; nearly all actives have a fitted effect of over 55% in size
Pf growth 96h: Primary qHTS for delayed death inhibitors of the malarial parasite plastid, 96 hour incubation; Potency, µM (doses to about 28.7 µM), inactives show at the top dose activity change, negative = inhibition, usual class: inhibitors; P. falciparum luciferase reporter growth, 96 h; 320,000 compounds, 6.9% hits; AID 504834, 2011; also: potency is read from the fitted curve at half-maximal effect; % is scaled to controls: 0 for no effect and ±100 for the full control effect
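Erythrocytes infected with luciferase-expressing P. falciparum were dispensed at 2% hematocrit and 0.05% parasitemia (final), then incubated with compounds 96 hours at 37 C in 5% CO2. Luminescence after detection reagent addition reported growth.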
Pf growth 48h: Primary qHTS for delayed death inhibitors of the malarial parasite plastid, 48 hour incubation | P. falciparum luciferase growth in erythrocytes, 48 h | Potency, µM (highest dose often 28.7 µM), inactives show top-dose activity change, negative = inhibition, most hits filed as inhibitors | 310,000 compounds, 5.9% hits; also: potency is read from the fitted curve at half-maximal effect; % is scaled to controls: 0 for no effect and ±100 for the full control effect
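Parasite viability was followed by luminescence of a genomically integrated firefly luciferase. Cultures held 0.1% parasitemia at 2% hematocrit (final), incubated under 5% CO2 at 37 C.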
NS1 function inh: qHTS Assay for Inhibitors of Influenza NS1 Protein Function. Potency, µM (doses to about 46.1 µM), inactives show at the top dose activity, positive = more growth. 270,000 compounds, 0.4% hits. AID 2326, 2010; calls by dose curve; also: potency is read from the fitted curve at half-maximal effect; actives are rising curves; nearly all actives have a fitted effect of over 50% in size
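Read-out: OD600 growth recovery of NS1-expressing budding yeast. Cells grown overnight at 30C in -URA glucose medium, washed, resuspended and diluted 1:100 in 2% galactose assay medium, pH 6.0. Same strain lacking NS1 served as positive control.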
Shiga toxin inh: A qHTS for Small Molecule Inhibitors of Shiga Toxin | Vero cells, Shiga toxin protein synthesis inhibition reporter | inhibition, % at 38.7 µM | 290,000 compounds, 9.2% hits | AID 2315, 2010; in the data active = inhibition mostly above about 28%, no sharp cut-off; inactive = mostly below about 43%; also: 0% is about no effect
Numbers without * were called inactive; i = inactive; ? = inconclusive; . = not tested or not shown; [ ] = remark or other dose. Unless noted, calls follow the shape of the dose curve; as a rule, active = well fitted inhibition curve with a large enough effect; inconclusive = small, poorly fitted or top-dose-only effect, or another doubt; inactive = no such curve, though single readings can be large or run the other way.

SMILES	Cycloheximide cs	SARS PLpro yeast	Pf growth 96h	Pf growth 48h	NS1 function inh	Shiga toxin inh
COc1ccc2nc(NC(=O)CN3C(=O)NC4(CCCCC4)C3=O)sc2c1	17.0*	0.7%	2.4%	-1.6%	1.4%	34.2
O=C(CCNS(=O)(=O)c1ccccc1)OCC(=O)c1ccc(Cl)cc1	.	?	0.6%	7.7%	.	.
COc1ccccc1N(CC(=O)NCCSCc1ccccc1)S(=O)(=O)c1ccc(C)cc1	-3.1	-2.8%	2.62µM*	?	0.9%	-10.0
Fc1cccc2sc(Nc3nc4cc5c(cc4s3)OCO5)nc12	70.4*	-41.2%	116.6%	120.5%	-9.9%	116.2*
O=C(NC1CCCCC1)C(c1ccc(F)cc1)N(Cc1ccco1)C(=O)Cn1nnc2ccccc21 (configuration not stated)	-5.6	5.6%	.	-20.1%	1.4%	-14.9
O=C(CN1CCN(CC(=O)Nc2ccccn2)CC1)Nc1ccccn1	-3.0	7.4%	?	1.0%	-2.6%	-10.2
COc1ccc(CCNC2=CC(=O)N(c3ccc(F)cc3)C2=O)cc1	6.1	-1.1%	3.29µM*	1.3%	.	-6.0
O=C(C1CC1)N1CCc2cc(S(=O)(=O)NCc3ccccc3)ccc21	13.6*	1.6%	?	36.0%	0.4%	5.9
Fc1ccc(C2CCCN2Cc2nc(Cc3ccccc3)no2)cc1 (configuration not stated)	-0.6	0.0%	-10.8%	?	-6.4%	-5.2
O=C1CSc2ccc(C(=O)Nc3cccc(S(=O)(=O)Nc4ccc(Br)cc4)c3)cc2N1	-1.9	-0.7%	-18.4%	-5.7%	18.9%	-11.9
NC(=O)c1ccccc1-c1noc(-c2ccccc2F)n1	.	-1.4%	?	?	.	.
Cc1ccc(C(=O)Cn2c(C(=O)OCCO)cc3ccccc32)cc1	-0.3	-3.2%	?	11.0%	-1.0%	-4.9
CC/C(C)=N/Nc1nc(-c2cc3cccc(OC)c3oc2=O)cs1	47.2*	-0.6%	33.8%	110.4%	7.1%	52.9*
Oc1c(Cl)cc(Cl)cc1C1=NNC(c2ccc(Cl)cc2)C1 (configuration not stated)	30.8*	-5.7%	-99.6%	-6.9%	.	73.2*
c1ccc(CCNc2ncnc3ccccc23)cc1	49.4*	-1.6%	-5.5%	278.2%	-8.8%	56.9
CC(=O)/C(=C(/O)c1ccccc1)c1nc2ccccc2[nH]1	1.3	-0.6%	20.1%	38.9%	.	1.0
Cc1ccc(C)c(N2CCN(C(=O)COc3cc(=O)n(C)c4ccccc34)CC2)c1	15.7	13.7%	-22.2%	?	-40.3%	6.0
CCCN1CCN(C(=S)Nc2ccccc2C(F)(F)F)CC1	-2.2	-28.5%	?	0.5%	-5.0%	-6.1
COC(=O)c1c(NC(=O)COC(=O)CCc2ccc(S(=O)(=O)N3CCOCC3)cc2)sc2c1CCC2	-3.5	16.0%	5.8%	35.2%	40.7%	11.9
O=C(CCl)NN1C(=O)NC(c2ccccc2)(c2ccccc2)C1=O	-5.5	3.4%	?	?	-4.9%	18.9
COc1cccc(CNS(=O)(=O)c2ccc3c(c2)CCN3C(=O)C2CC2)c1	3.2	-2.6%	?	-13.9%	.	-5.2
C=CCCCCCCCCC(=O)NNC1CC(=O)N(c2ccccc2)C1=O (configuration not stated)	-0.2	-0.3%	16.9%	53.0%	2.3%	-9.4
O=S(=O)(Nc1cccc(-c2cn3ccsc3n2)c1)c1ccc(F)cc1	25.4*	-4.9%	.	0.0%	-0.5%	105.9*
CCC(=O)N/C(N)=N/c1nc2ccccc2o1	61.0*	-2.5%	160.4%	80.7%	-43.8%	85.4*
COc1ccc(NC2CCCN(C(=O)CCC(=O)c3ccc(F)cc3)C2)cc1 (configuration not stated)	47.3*	-0.7%	-5.0%	?	5.8%	71.8
SMILES	Cycloheximide cs	SARS PLpro yeast	Pf growth 96h	Pf growth 48h	NS1 function inh	Shiga toxin inh
COc1ccccc1-n1c(SCC(=O)O)nc2c(sc(=S)n2-c2ccc(Cl)c(C)c2)c1=O	-3.2	0.6%	25.1%	?	13.3%	23.3
Cn1c(CSCc2ccc(F)cc2)nnc1SCC(=O)Nc1nccs1	-2.4	1.4%	.	?	4.1%	-15.0
O=C(CN1C(=O)COc2ccccc21)N1CCc2ccccc2C1	11.0	11.1%	10.4µM*	1.5%	-1.3%	30.5
Cc1ccc(-n2c(CCC(=O)O)ccc2-c2cccs2)cc1C	7.9*	-6.0%	34.0%	4.7%	-9.6%	39.1
CCN1c2ccccc2-c2nc3ccccc3n2C1c1cccs1 (configuration not stated)	6.7	-74.4%	3.7µM*	8.28µM*	-47.2%	14.3
Oc1c(C(c2cccs2)N2CCN(c3ccccc3)CC2)ccc2cccnc12 (configuration not stated)	2.0	.	?	?	-105.7%	29.6
O=C(CSCc1ccc(F)cc1)Nc1ccc(N2CCOCC2)cc1N1CCOCC1	.	7.7%	13.1µM*	5.86µM*	.	.
O=C(NC1CCCCCC1)c1cc(S(=O)(=O)N2CCOCC2)ccc1N1CCCCC1	-2.5	-2.2%	6.57µM*	?	-3.0%	12.4
O=C(Nc1ccc2c(c1)OCO2)c1ccc(NC2CC2)c([N+](=O)[O-])c1	26.3*	-17.5%	11.6%	10.3%	18.2%	102.4*
COc1ccccc1NS(=O)(=O)c1cc(NC(=O)c2sccc2C)ccc1N1CCOCC1	-5.0	2.2%	11.7µM*	?	-17.3%	-1.3
O=C(Nc1cnn(C23CC4CC(CC(C4)C2)C3)c1)c1cc(-c2ccccc2)on1	-2.4	3.9%	.	10.4µM*	-2.8%	-4.4
COC(=O)c1cc(Br)ccc1NC(=O)CCNC(=O)c1ccco1	-1.9	-4.4%	11.8%	13.6%	-9.8%	-2.8
CCn1c(/C=C/c2c[nH]c3ccccc23)nc2ccccc2c1=O	40.9*	-0.6%	40.2%	66.2%	4.0%	50.2*
C/C(CCc1ccc2c(c1)OCO2)=N\NC(=O)c1ccccc1Cl	23.7*	2.3%	0.0%	16.4%	18.1%	13.1
Cc1ccc(-c2cc(-c3ccc(C)cc3)[n+](C)o2)cc1	-2.8	-5.9%	0.37µM*	1.17µM*	1.4%	-1.4
CC(=O)n1cc([C@@H]2C=C(C(=O)Nc3ccccc3)O[C@H](OCCCCO)C2)c2ccccc21	12.0	-0.2%	?	?	10.7%	24.3*
NC(=O)N=Nc1c2[nH]c3ccccc3nc-2c2ccccc12	1.1	2.3%	?	?	-1.8%	8.0
Fc1ccc(Sc2cc(Cl)c(-c3ccccc3)nn2)cc1	-2.0	-8.4%	?	?	-50.8%	-13.0
C/C(CC(=O)Nc1ccc(Cl)cc1Cl)=N\NC(=O)c1cnccn1	32.5*	-2.1%	20.5%	11.1%	9.7%	58.9*
Cc1cc(NC(=O)C(C)SCC(=O)OCc2ccc([N+](=O)[O-])cc2)no1 (configuration not stated)	.	2.1%	25.3%	?	.	.
O=C(Cc1ccc(Cl)cc1)NCCS(=O)c1ccc(Cl)cc1 (configuration not stated)	-5.1	-1.0%	1.17µM*	7.9%	-11.1%	-16.1
